# Experimental data: the supplement of paper PMC9177965
# Test system: HT29 RNF43 G659fs (RNF43 659mut, CRISPR-edited)
# Experiment: cell viability activity relative to DMSO (negative = inhibition); higher = more viable cells (less growth inhibition)
# Settings: 5 µM; 96 h
# Protocol: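 Broad Repurposing Library primary screen at a single dose of 5 uM. HT29 sg-Ctrl and HT29 RNF43 G659fs CRISPR-edited isogenic cells were seeded at 2500 cells/well in 384-well plates in duplicate and treated for 96 h. Viability was read by CellTiter-Glo and reported as % activity relative to DMSO, with MG132 as the positive control (negative = growth inhibition).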
row,SMILES,cell viability activity [%]
1,COc1ccc(C[C@H](NC(=O)[C@H](C)NC(=O)CN2CCOCC2)C(=O)N[C@@H](Cc2ccccc2)C(=O)[C@@]2(C)CO2)cc1,-95.4
2,COc1ccc(-c2nc(N3CCOCC3)c3sc(CN(C)c4ncc(C(=O)NO)cn4)cc3n2)cn1,-94.5
3,CCc1c2c(nc3ccc(O)cc13)-c1cc3c(c(=O)n1C2)COC(=O)[C@]3(O)CC,-84
4,CCN(CC)CCN(Cc1ccc(-c2ccc(C(F)(F)F)cc2)cc1)C(=O)Cn1c(SCc2ccc(F)cc2)nc(=O)c2c1CCC2,-96.2
5,CCOc1cc2ncc(C#N)c(Nc3ccc(OCc4ccccn4)c(Cl)c3)c2cc1NC(=O)/C=C/CN(C)C,-50.3
6,Cc1ccc(C(=O)N(CCCN)[C@@H](c2nc3cc(Cl)ccc3c(=O)n2Cc2ccccc2)C(C)C)cc1,-65.1
7,Cc1cc(I)ccc1Nc1c(C(=O)NOCC2CC2)cc(F)c(F)c1F,-65.5
8,C=CCNC1=C2C[C@@H](C)C[C@H](OC)[C@H](O)[C@@H](C)/C=C(\C)[C@H](OC(N)=O)[C@@H](OC)/C=C\C=C(/C)C(=O)NC(=CC1=O)C2=O,-90.1
9,OC1(c2ccc(Cl)c(C(F)(F)F)c2)CCN(CCCC(c2ccc(F)cc2)c2ccc(F)cc2)CC1,-83
10,CC(C)(N)c1cc(C(=O)N[C@@H]2CCc3ccc(Oc4ccnc5c4CCC(=O)N5)cc3C2)cc(C(F)(F)F)c1,-57.8
11,C[C@@H](NCCCc1cccc(C(F)(F)F)c1)c1cccc2ccccc12,-78.1
12,C/C(=N/Nc1nnc2c(n1)[nH]c1c(C)cccc12)c1ccccn1,-87.6
13,Oc1ccc(CC2NCCc3cc(O)c(O)cc32)cc1 (stereo not given),-63.7
14,CC(=O)O[C@@]12CO[C@@H]1C[C@H](O)[C@@]1(C)C(=O)[C@H](O)C3=C(C)[C@@H](OC(=O)[C@H](O)[C@@H](NC(=O)OC(C)(C)C)c4ccccc4)C[C@@](O)([C@@H](OC(=O)c4ccccc4)[C@H]21)C3(C)C,-58.2
15,Cc1nc(N)sc1-c1ccnc(Nc2ccc(N3CCOCC3)cc2)n1,-59.7
16,O=C1c2c(O)ccc(O)c2C(=O)c2c(NCCNCCO)ccc(NCCNCCO)c21,-100
17,O=C(CCCCCCC(=O)Nc1ccccc1)NO,-85.7
18,Cn1cc(CNCC2CCN(c3ncc(C(=O)NO)cn3)CC2)c2ccccc21,-95.9
19,CS[C@H]1SC[C@H]2C(=O)N(C)[C@@H](C(C)C)C(=O)OC[C@@H](NC(=O)c3cnc4ccccc4n3)C(=O)N[C@@H](C)C(=O)N(C)[C@@H]1C(=O)N(C)[C@@H](C(C)C)C(=O)OC[C@@H](NC(=O)c1cnc3ccccc3n1)C(=O)N[C@@H](C)C(=O)N2C,-88
20,COc1cc(NC(=O)Nc2cccc(CNC(=O)O[C@H]3CCOC3)c2)ccc1-c1cnco1,-41.5

row,SMILES,cell viability activity [%]
1,N=C(NCCCCCCNC(=N)NC(=N)Nc1ccc(Cl)cc1)NC(=N)Nc1ccc(Cl)cc1,-45.1
2,C=CCn1c(=O)c2cnc(Nc3ccc(N4CCN(C)CC4)cc3)nc2n1-c1cccc(C(C)(C)O)n1,-74.4
3,CCCCCCCCNC(C)C(O)c1ccc(SC(C)C)cc1 (stereo not given),-87.2
4,C=C[C@@](C)(/C=C/c1ccc(O)cc1)CCC=C(C)C,-39.5
5,CC(C)(C)c1cc(/C=C(\C#N)C(N)=S)cc(C(C)(C)C)c1O,-85.1
6,COc1cc(/C=C/C(=O)CC(=O)/C=C/c2ccc(O)c(OC)c2)ccc1O,-87.7
7,CC(C)(C)c1cc(NC(=O)Nc2ccc(-c3cn4c(n3)sc3cc(OCCN5CCOCC5)ccc34)cc2)no1,-46.2
8,Cc1cc(OCc2nnc(SC3CCCC3)n2-c2cccnc2)ccc1-c1ccc(S(C)(=O)=O)cc1,-86.4
9,CCCCCCCC(=O)N[C@H](CN1CCCC1)[C@H](O)c1ccc2c(c1)OCCO2,-40.1
10,CC1(C)CC(Oc2ccc(-c3ccc(-c4cn[nH]c4)cc3O)nn2)CC(C)(C)N1,-77
11,Nc1nccc2c1ncn2C1C=C(CO)C(O)C1O (stereo not given),-38.4
12,Cn1cnc2c(F)c(Nc3ccc(Br)cc3F)c(C(=O)NOCCO)cc21,-75.9
13,Cc1cnc(Nc2ccc(OCCN3CCCC3)cc2)nc1Nc1cccc(S(=O)(=O)NC(C)(C)C)c1,-95
14,COC(=O)Nc1nc2cc(C(=O)c3ccccc3)ccc2[nH]1,-58.1
15,Cc1ncc(NC(=O)c2ccc(CN3CCN(C)CC3)c(C(F)(F)F)c2)cc1Nc1nccc(-c2cccnc2)n1,-33.9
16,CN1CCN(CCOc2cc(OC3CCOCC3)c3c(Nc4c(Cl)ccc5c4OCO5)ncnc3c2)CC1,-54.8
17,CCCS(=O)(=O)Nc1ccc(F)c(C(=O)c2c[nH]c3ncc(-c4ccc(Cl)cc4)cc23)c1F,-35.4
18,Cc1cc(Nc2ccc(NC(=O)c3ccc(Nc4ccnc5ccccc45)cc3)cc2)nc(N)n1,-91
19,C[C@@H](C(=O)O)c1ccc(-c2ccccc2)c(F)c1,-68.9
20,CC(=O)c1ccc2c(c1)[C@@H]1C=CC[C@@H]1[C@H](c1cc3c(cc1Br)OCO3)N2,-69.9
